An excerpt weighted towards active compounds, which were near 12% of everything screened.
BAZ2B block = qHTS Assay for Inhibitors of BAZ2B | AlphaScreen BAZ2B-H3K14Ac peptide displacement | Potency, µM (series often up to 114 µM), for inactives: at the highest dose activity change, negative = inhibition, hits mostly inhibitors | hit rate 4.4% among 360,000 | AID 504333, 2011; note: % is set by controls: 0 for no effect and ±100 for the full control effect; nearly all actives have a fitted effect of over 60% in size
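BAZ2B (50 nM) with biotin-H3(5-23)K14Ac peptide (50 nM) in PBS pH 7.4, 0.01% Tween-20, preformed 30 min, then compound 30 min at room temperature; top concentration 110uM. AlphaScreen streptavidin donor/nickel chelate acceptor beads (10 ug/mL final), 20 min dark, signal read.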
JMJD2A Tudor = qHTS Assay for Inhibitors of JMJD2A-Tudor Domain; Lysine-specific demethylase 4A (Homo sapiens), O75164; Potency, µM (doses to about 114 µM), for the others: at the highest dose activity change, negative = inhibition, actives largely listed as inhibitors; AlphaScreen JMJD2A-Tudor / H3K4me3 peptide binding; AID 504339, 2011; hit rate 4.4% among 390,000; note: % is set by controls: 0 for no effect and ±100 for the full control effect; nearly all actives have a fitted effect of over 50% in size
G9a block = qHTS Assay for Inhibitors of Histone Lysine Methyltransferase G9a; Histone-lysine N-methyltransferase EHMT2 (Homo sapiens), Q96KQ7; G9a H3K9 monomethylation, AlphaScreen, 2 h; Potency, µM (top dose mostly 102 µM), without a hit: top-dose activity, negative = inhibition, hits mostly inhibitors; hit rate 8.8% among 350,000; AID 504332, 2011; note: % is set by controls: 0 for no effect and ±100 for the full control effect; nearly all actives have a fitted effect of over 75% in size
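Step 1: enzyme (final 20 nM) with compound, 15 min RT. Step 2: substrate peptide 500 nM and SAM 20 uM, 2 h RT. Step 3: anti-H3K9me1 antibody and AlphaScreen beads, 10 min, then plate read.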
L3MBTL1 inh = qHTS Assay for the Inhibitors of L3MBTL1; hit rate 0.66% among 230,000; Lethal(3)malignant brain tumor-like protein 1 (Homo sapiens), Q9Y468; Potency, µM (titrated, usually from 57.1 µM), for inactives: top-dose activity, negative = inhibition, most hits filed as inhibitors; AlphaScreen L3MBTL1–H3K9me1 peptide binding; AID 485360, 2010; note: % is set by controls: 0 for no effect and ±100 for the full control effect; nearly all actives have a fitted effect of over 60% in size
Target sequence (Q9Y468 whole entry, looked up): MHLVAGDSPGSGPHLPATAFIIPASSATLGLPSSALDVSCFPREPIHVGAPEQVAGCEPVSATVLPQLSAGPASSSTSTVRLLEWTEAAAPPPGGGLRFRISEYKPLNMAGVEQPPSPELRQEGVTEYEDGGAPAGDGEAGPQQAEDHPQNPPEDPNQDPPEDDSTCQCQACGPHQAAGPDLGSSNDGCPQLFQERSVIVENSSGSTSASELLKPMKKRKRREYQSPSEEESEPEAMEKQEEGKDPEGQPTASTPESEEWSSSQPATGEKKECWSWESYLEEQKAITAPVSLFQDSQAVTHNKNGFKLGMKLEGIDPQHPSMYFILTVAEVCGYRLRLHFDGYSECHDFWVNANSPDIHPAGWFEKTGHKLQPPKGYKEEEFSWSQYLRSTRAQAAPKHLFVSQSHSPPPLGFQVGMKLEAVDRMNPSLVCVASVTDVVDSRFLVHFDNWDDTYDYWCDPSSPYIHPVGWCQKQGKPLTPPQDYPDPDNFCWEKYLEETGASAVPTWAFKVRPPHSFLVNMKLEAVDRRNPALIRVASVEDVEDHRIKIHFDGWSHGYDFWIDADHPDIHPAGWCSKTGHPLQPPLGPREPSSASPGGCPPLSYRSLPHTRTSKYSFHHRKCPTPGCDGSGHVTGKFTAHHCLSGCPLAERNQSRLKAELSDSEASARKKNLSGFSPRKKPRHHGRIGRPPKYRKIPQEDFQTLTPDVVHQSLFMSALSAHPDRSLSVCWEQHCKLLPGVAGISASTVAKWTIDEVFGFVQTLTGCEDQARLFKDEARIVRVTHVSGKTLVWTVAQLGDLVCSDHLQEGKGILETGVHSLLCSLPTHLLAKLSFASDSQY
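Read-out is AlphaScreen signal from streptavidin donor and nickel chelate acceptor beads (10 ug/mL final each) bridging L3MBTL1 (50 nM) and biotinylated K9-monomethylated H3(1-15) peptide (75 nM), after 30 min compound exposure at room temperature.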
HP1b chromo inh = HTS for Inhibitors of HP1-beta Chromodomain Interactions with Methylated Histone Tails | AlphaScreen HP1-beta / biotin-H3K9me3 peptide binding | hit rate 0.56% among 390,000 | Potency, µM (top dose mostly 114 µM), without a hit: at the highest dose activity change, negative = inhibition, most hits filed as inhibitors | Chromobox protein homolog 1 (Homo sapiens), P83916; note: nearly all actives have a fitted effect of over 70% in size
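Compound inhibition of the preformed complex between 50 nM HP1-beta and 50 nM biotinylated H3K9me3 peptide was read by AlphaScreen. Buffer was PBS pH 7.4 with 0.01% Tween-20. Incubations ran 30 min at room temperature, with 10 ug/mL donor/acceptor beads.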
Sfp inh = qHTS Assay for Inhibitors of Bacillus subtilis Sfp phosphopantetheinyl transferase (PPTase); hit rate 3.5% among 310,000; Potency, µM, for the others: largest response in the series, negative = inhibition, hits mostly inhibitors; Biochemical Sfp PPTase activity, qHTS; 4'-phosphopantetheinyl transferase ffp (Bacillus subtilis), Q9F4F7;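 note: the enzyme is Sfp with the accession as filed and its product quenches rhodamine fluorescence; 0% = enzyme reaction without inhibitor and -100% = no enzyme wells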
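Reaction rates are the 30-min fluorescence difference (ex 525, em 598 nm) in wells containing 15 nM Sfp, 5 uM rhodamine-CoA and 12.5 uM BHQ-2-YbbR at pH 7.6 with 10 mM MgCl2.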
Active calls of the source: *; ? = inconclusive; / = not tested or not shown; [ ] = dose if it differs, or a comment. Calls come from the whole dose curve; as a rule, active = well fitted curve in the direction sought with a large enough effect; inconclusive = small, poorly fitted or top-dose-only effect, or another doubt; inactive = no such curve, though single readings can be large; an effect the other way counts as inactive or inconclusive. Potency is the fitted concentration of half-maximal effect.

SMILES	BAZ2B block	JMJD2A Tudor	G9a block	L3MBTL1 inh	HP1b chromo inh	Sfp inh
CSc1oc(-c2ccc(F)cc2)nc1S(=O)(=O)c1ccc(Br)cc1	4.3%	10.2%	-0.8%[59 µM]	/	46.0%	/
COCCOC(=O)C1=C(C)NC2(O)c3ccccc3C(=O)C12O (stereo unspecified)	-11.9%	5.5%	-33.3%[59 µM]	/	59.6%	89.1µM*
CCOC(=O)N1CCN(S(=O)(=O)c2ccc(C(=O)NNc3nc4c(C)cccc4s3)cc2)CC1	?	?	35.5µM*	-13.5%	-4.4%	?
CC(C)(/C=N/O)/[N+]([O-])=C/C=[N+](\[O-])C(C)(C)/C=N/O	?	-0.3%	-0.4%	4.1%	31.4%	-2.0%
COc1ccccc1Nc1nnc(SCc2cc(=O)n3cc(C)ccc3n2)s1	-27.6%	-8.3%	12.6µM*	-0.1%	31.5%	9.6%
CCOC(=O)C1=C(C)OC(N)=C(C#N)C1c1cc2c(cc1[N+](=O)[O-])OCO2 (stereo unspecified)	?	?	50.1µM*	/	-14.1%	0.7%
CCN(CC)c1ccc(S(=O)(=O)N2CCCCC2)cc1NC(=O)CSCc1c(C)noc1C	/	-23.8%	/	/	26.2%	/
O=S1(=O)C=C(SCc2cccc(Cl)c2)Nc2ccccc21	-1.1%	-13.1%	18.9%	0.6%	25.8%	14.9%
COc1cc(NC(=O)c2ccc3c(=O)n(Cc4ccco4)c(=S)[nH]c3c2)cc(OC)c1OC	-8.9%	-16.7%	?	2.6%	10.9%	?
Cc1ccc(CNC(=O)Nc2ccccc2)cc1	6.3%	4.6%	-32.7%[12.7 µM]	/	22.8%	6.0%
COc1ccc(NC(=S)NNC(=S)Nc2cccc(C(F)(F)F)c2)cc1	?	?	22.4µM*	-27.9%	?	20µM*
COc1ccc(NC(=O)CN(C)C(=O)c2cccc(S(=O)(=O)N3CCN(C)CC3)c2)cc1	-4.7%	-19.4%	6.5%[0.501 µM]	4.9%	3.0%	/
C(=N\Nc1ccccn1)/c1ccc(N2CCOCC2)cc1	?	?	-17.8%	?	-6.3%	39.8µM*
O=c1c(Cc2c(F)cccc2Cl)c(O)ccn1CC1CCCO1 (stereo unspecified)	-22.2%	-2.8%	-11.0%	7.2%[11.4 µM]	38.7%	8.2%
Cc1cc2nnc(SCC(=O)Nc3cccc(S(=O)(=O)N4CCOCC4)c3)n2c2ccccc12	11.9%	-10.6%	50.1µM*	1.1%	15.0%	12.6%
CCCCN1C(=O)C2(NNc3ccccc3O2)c2ccccc21 (stereo unspecified)	44.7µM*	?	?	/	-23.1%	?
COCCn1cc(C(=O)NCCN(C)C)c2c3ccccc3n(C)c2c1=O	0.1%	-9.4%	7.4%	/	24.1%	1.2%
NC(=O)N/N=C/c1c(F)cccc1F	-7.8%	-16.8%	-0.8%[59 µM]	7.6%	24.4%	-11.6%
CC1(C)C(=O)C2C[C@]3(O)C4=CC(=O)OC(c5ccoc5)[C@]4(C)CCC3[C@](C)(C2=O)C1CC(=O)O (stereo partly specified)	/	/	?	/	/	13.6%
COc1cc(-c2nc(S(=O)(=O)c3ccc(C)cc3)c(N(C)C)o2)cc(OC)c1OC	?	?	3.55µM*	0.6%	-17.0%	56.2µM*
CCOC1(OCC)N=C(N)C2(C#N)C(c3cccc(C)c3)C12C#N (stereo unspecified)	1.4%[57.1 µM]	17.7%	39.8µM*	-1.5%	57.0%	9.5%
O=C(N/N=C/c1cc(Cl)ccc1O)c1ccncc1	20µM*	?	61.9%[12.7 µM]	25.1µM*	-11.3%	1.1%
NC1=NC(=O)/C(=C\c2ccco2)S1	79.4µM*	50.1µM*	-44.5%[12.7 µM]	/	56.2µM*	35.5µM*
Cc1onc(-c2ccccc2Cl)c1C(=O)O/N=C(\N)c1ccc([N+](=O)[O-])o1	?	?	35.5µM*	-2.5%	-11.6%	1.7%

Screens deposited in PubChem by National Center for Advancing Translational Sciences (NCATS).
